From PubChem BioAssay AID1053119 (Broad Institute, 2014)
Entries with a potency or affinity are not part of this list. Inconclusive results are not listed. The source made the active and inactive calls.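 How the source made its calls: active means signal loss from cell killing with fitted potency at or below twice the top valid dose; inconclusive means flat drop of 30 to 70%, or unreliable curve fit; inactive means opposite direction, flat within 30%, or weaker potency.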

Assay: viability loss in A549 lung cancer cells – cell-based, cherry-picks, 26 µM top dose, cytotoxicity control, dose response (AID 1053119);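 further: 0% = neutral control wells and -100% = 10 µM mitoxantrone wells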
Details: CellTiter-Glo ATP luminescence, 72 h; series mostly up to 26 µM; activity change, negative = cytotoxicity: at the top concentration

SMILES | activity change, negative = cytotoxicity
COc1ccc(-c2oc3ncnc(NCCCN4CCOCC4)c3c2-c2ccc(OC)cc2)cc1 | -31% (inactive)
c1ccc2[nH]c(SCc3cn4cccnc4n3)nc2c1 | 9.45% (inactive)
C[C@H]1CN([C@@H](C)CO)C(=O)c2cc(NC(=O)CCCN(C)C)ccc2O[C@@H]1CN(C)Cc1ccc(-c2ccccc2)cc1 | -0.529% (inactive)
O=C(CSc1nc2ncc(Cl)cc2[nH]1)c1c[nH]c2ccccc12 | 3.79% (inactive)
O=C(OCC(O)C(O)COC(=O)c1ccccc1)c1ccccc1 (configuration not stated) | -13.2% (inactive)
CO[C@@H]1CN(C)C(=O)c2cc(NC(=O)Nc3ccc(Cl)c(Cl)c3)ccc2OC[C@H](C)NC[C@H]1C | 2.06% (inactive)
Cc1cccc(NC(=O)c2ccc(C3SCC(=O)N3CCc3ccccc3)cc2)c1 (configuration not stated) | -0.187% (inactive)
COCC(=O)Nc1ccc2c(c1)C(=O)N(C)[C@H]1CC[C@H](CC(=O)NCc3ccccc3Cl)O[C@@H]1CO2 | -12% [at 23.5 µM] (inactive)
C[C@H]1CN([C@@H](C)CO)C(=O)c2cc(-c3ccccc3)cnc2O[C@H]1CN(C)C(=O)c1cccc(F)c1 | -9.13% (inactive)
CC(C)CNC(=O)c1coc(=O)c(Br)c1 | -7.45% (inactive)
COc1ccc([N+](=O)[O-])cc1NS(=O)(=O)c1ccc(C(=O)N2CCCC2)cc1 | -5.09% (inactive)
Cc1ccc(S(=O)(=O)N2CC3(C)CN(S(=O)(=O)c4ccc(C)cc4)CC(C)(C2)C3=O)cc1 | -4.34% (inactive)
CN(C)C(=O)c1ccc(-c2ccc3c(c2)[C@@H]2[C@@H](CCN2C(=O)c2ccc(F)cc2)[C@H](CO)N3C)cc1 | -11.7% (inactive)
CN1c2ccc(-c3ccccc3)cc2[C@@H]2[C@@H](CCN2C(=O)CN2CCOCC2)[C@H]1CO | -3.89% [at 23.5 µM] (inactive)
Cc1ccc(CS(=O)Cc2ccc(C(=O)NC3CCCC(C)C3C)o2)cc1 (configuration not stated) | 6.25% (inactive)
CC(C)NC(=O)N(C)C[C@H]1Oc2ccc(NC(=O)CCN3CCOCC3)cc2C(=O)N([C@H](C)CO)C[C@@H]1C | 3.85% (inactive)
CCCCOc1ccc(C(C)NC(=O)C2CCCN(S(=O)(=O)CCC)C2)cc1 (configuration not stated) | 5.52% (inactive)
CN(C)c1ccc(-c2ccnc3c2CC(C)(C(=O)NCC2CC2)O3)cc1 (configuration not stated) | -1% (inactive)
CO[C@H]1CN(C)C(=O)c2cc(NC(=O)Nc3ccc(Cl)c(Cl)c3)ccc2OC[C@H](C)NC[C@H]1C | -0.135% [at 8 µM] (inactive)

SMILES | activity change, negative = cytotoxicity
Cc1ccc(N(CC(=O)NCc2ccco2)S(=O)(=O)c2ccccc2)cc1 | -5.49% (inactive)
CC(C)Cc1nnc(NC(=O)CSc2nc(N)cc(=O)[nH]2)s1 | -9.89% (inactive)
Cc1cccc(NC(=O)Nc2ccc(S(=O)(=O)Nc3onc(C)c3C)cc2)c1 | -6.98% (inactive)
Cc1cc(C)c(S(=O)(=O)Nn2cnnc2)c(C)c1 | -12.4% (inactive)
C[C@H](CO)N1C[C@H](C)[C@@H](CN(C)Cc2ccc(-c3ccccc3)cc2)Oc2ccc(NC(=O)CCCN(C)C)cc2C1=O | -1.63% (inactive)
OC(CNC1CCCc2ccccc21)COc1c(Cl)cccc1Cl (configuration not stated) | -13.4% (inactive)
O=c1c2cc(N3CCOCC3)ccc2[nH]c(=S)n1Cc1ccc(Cl)cc1 | 0.921% (inactive)
C[C@@H]1CN([C@@H](C)CO)C(=O)c2cc(-c3ccccc3)cnc2O[C@@H]1CN(C)C(=O)c1cccc(F)c1 | -10.3% (inactive)
COCC(C)n1c(SCc2nc(N)nc(Nc3ccccc3C)n2)nc2ccccc2c1=O (configuration not stated) | 16.3% (inactive)
O=C(Nc1nc(-c2ccncc2)cs1)C1COc2ccccc2O1 (configuration not stated) | -13.6% (inactive)
CO[C@H]1CN(C)C(=O)c2ccc(NC(=O)Nc3cc(Cl)cc(Cl)c3)cc2OC[C@H](C)NC[C@@H]1C | -0.958% [at 8 µM] (inactive)
O=C(CC1Nc2ccccc2NC1=O)Nc1ccc2c(c1)OCO2 (configuration not stated) | -10.1% (inactive)
C[C@H]1CN([C@@H](C)CO)C(=O)c2cc(-c3ccccc3)cnc2O[C@H]1CN(C)Cc1ccccc1 | -3.41% (inactive)
Cc1oc2ccc(O)cc2c1C(=O)c1ccc(Br)cc1 | -18.2% (inactive)
COCC(=O)Nc1ccc2c(c1)C(=O)N(C)[C@@H]1CC[C@@H](CC(=O)NCc3ccccc3Cl)O[C@H]1CO2 | 1.05% [at 23.5 µM] (inactive)
COC(=O)c1c(NC(=O)CN2CCN(c3ccccc3Cl)CC2)sc(C)c1C | -11.6% (inactive)
C[C@@H]1CN([C@H](C)CO)C(=O)c2cc(NC(=O)C3CCCCC3)ccc2O[C@H]1CN(C)Cc1ccc(-c2ccccc2)cc1 | -1.4% (inactive)
CCOC(=O)C1=C(C)Nc2nc3ccccc3n2C1c1ccncc1 (configuration not stated) | -8.08% (inactive)
